From PubChem
AMA1 RON2 block: inhibitors of Plasmodium falciparum AMA1-RON2 interaction | Potency, µM (doses to about 58.2 µM), without a hit: at the top dose activity change, negative = inhibition, usual class: inhibitors | AlphaScreen AMA1-biotinylated RON2 peptide binding | 0.2% of 360,000 active;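 note: potency is the fitted concentration of half-maximal effect; 0% = vehicle wells and -100% = peptide control; nearly all actives have a fitted effect of over 45% in size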
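AMA1 (3D7) with his tag at 25 nM final met compounds first, then biotinylated RON2 peptide at 25 nM; detection used donor plus acceptor beads, 10 µg/mL apiece, read by AlphaScreen after 30 min at room temperature.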
NS1 inh: inhibitors of influenza NS1 protein function. Potency, µM (highest dose often 46.1 µM), for inactives: top-dose activity, positive = more growth. 0.4% of 270,000 active; calls by dose curve; note: potency is the fitted concentration of half-maximal effect; actives are rising curves; nearly all actives have a fitted effect of over 50% in size
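Read-out: OD600 growth recovery of NS1-expressing budding yeast. Cells grown overnight at 30C in -URA glucose medium, washed, resuspended and diluted 1:100 in 2% galactose assay medium, pH 6.0. Same strain lacking NS1 served as positive control.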
Pf growth 48h: P. falciparum growth inhibition at 48 hours (one generation); Potency, µM (titrated, usually from 28.7 µM), for the others: top-dose activity change, negative = inhibition, usual class: inhibitors; AID 504832; P. falciparum luciferase growth in erythrocytes, 48 h; 5.9% of 310,000 active; note: potency is the fitted concentration of half-maximal effect; % is set by controls: 0 for no effect and ±100 for the full control effect
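In quantitative HTS format, infected erythrocytes bearing luciferase-reporter parasites were treated for a single generation at 37 C. Luminescence after adding detection reagent served as the growth measure.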
Sm TGR inh: blocks Schistosoma mansoni thioredoxin glutathione reductase | 3% of 360,000 active | Q962Y6 | purified TGR, DTNB reduction, TNB absorbance 405 nm | AID 485364 | Potency, µM (highest dose often 114 µM), for inactives: top-dose activity change, negative = inhibition, most hits filed as inhibitors; note: potency is the fitted concentration of half-maximal effect; % is set by controls: 0 for no effect and ±100 for the full control effect; nearly all actives have a fitted effect of over 60% in size
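First, TGR (20 nM dispensed) and NADPH were mixed with compound. Second, a 15 min room-temperature incubation followed. Third, further NADPH and then DTNB were added to start the reaction. Finally, TNB absorbance was monitored kinetically.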
Pf growth 96h: P. falciparum growth inhibition at 96 hours; Potency, µM (top dose mostly 28.7 µM), for inactives: top-dose activity change, negative = inhibition, hits mostly inhibitors; AID 504834; P. falciparum luciferase reporter growth, 96 h; 6.9% of 320,000 active; note: potency is the fitted concentration of half-maximal effect; % is set by controls: 0 for no effect and ±100 for the full control effect
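Erythrocytes infected with luciferase-expressing P. falciparum were dispensed at 2% hematocrit and 0.05% parasitemia (final), then incubated with compounds 96 hours at 37 C in 5% CO2. Luminescence after detection reagent addition reported growth.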
Flu NS1 inh: influenza NS1 function inhibition validation; shares compounds with NS1 inh; influenza NS1 function cell assay, 15-point titration; activity change, negative = inhibition, % at 32.9 µM; 1,400 tested, under 10 active; calls by dose curve; note: 0% is about no effect
Flu PR8 replic: reduces influenza A/PR/8/34 replication in MDCK cells. MDCK infected influenza A/PR/8/34, virus titer TCID50; stronger effect = lower value. shares compounds with NS1 inh. virus titer (log TCID50), log10 TCID50 at 5 µM. 30% of 95 active; call rule not given here
An asterisk follows results filed as active. A selection: hits, their analogues and other compounds. The true share with any hit is near 11%. Unless noted, calls come from the whole dose curve; as a rule, active = well fitted curve in the direction sought with a large enough effect; inconclusive = small, poorly fitted or top-dose-only effect, or another doubt; inactive = no such curve, though single readings can be large; an effect the other way counts as inactive or inconclusive.

CCC(C)N(C(=O)COC(=O)c1[nH]c(C)c(C(C)=O)c1C)C1CCS(=O)(=O)C1 (stereo not given) was read as AMA1 RON2 block 4.7%, NS1 inh 3.16µM*, Pf growth 48h -15.1%, Sm TGR inh -24.3%, Pf growth 96h -19.6% and Flu NS1 inh 1.0.
`COc1ccc(/C=N/NC(=O)CCc2c(C)n[nH]c2C)cc1OC` gave AMA1 RON2 block 0.1%, NS1 inh 5.62µM*, Pf growth 48h -0.1%, Sm TGR inh -13.5% and Flu NS1 inh 18.7.
`O=C(O)c1cc(NS(=O)(=O)c2ccc(NCc3ccccc3)c([N+](=O)[O-])c2)cc(C(=O)O)c1` gave AMA1 RON2 block -5.5%, NS1 inh 14.1µM*, Pf growth 48h 2.9%, Sm TGR inh -12.1%, Pf growth 96h 11.8% and Flu NS1 inh 33.2.
Screening CCC(=O)N1CCC1(C)C(=O)Nc1ccc(F)cc1 (stereo not given) returned AMA1 RON2 block 15.9%.
Cc1ccc(C(=O)NNC(=O)C2CC2)cc1Br was read as AMA1 RON2 block 32.7%, NS1 inh -6.2%, Pf growth 48h 13.9%, Sm TGR inh 3.7% and Pf growth 96h 28.3%.
Screening Cc1cccc(NC2=Nc3ccccc3N3C2=Nc2c(c(C)nn2-c2ccccc2)C3c2ccc(O)c(O)c2)c1 (stereo not given) returned AMA1 RON2 block inconclusive, NS1 inh 3.55µM*, Pf growth 48h inconclusive, Sm TGR inh -3.1%, Pf growth 96h 11.7µM* and Flu NS1 inh 3.5.
Screening O=C(c1cccc(Br)c1)N1CCN(c2ccc(N3CCOCC3)nn2)CC1 returned AMA1 RON2 block -16.3%, Pf growth 48h -14.4%, Sm TGR inh -3.8% and Pf growth 96h inconclusive.
For C[C@@H](C(=O)Nc1ccc2ccccc2c1)[C@H]1C[C@]1(C)[C@H](NC(=O)c1cccnc1)c1ccccc1 the results were AMA1 RON2 block 0.8%, NS1 inh 14.1µM*, Pf growth 48h 5.22µM*, Sm TGR inh -1.8%, Pf growth 96h 5.22µM*, Flu NS1 inh -2.7 and Flu PR8 replic 8.
`C[C@@H](C(=O)Nc1ccc2ccccc2c1)[C@@H]1C[C@@]1(C)[C@@H](NC(=O)c1ccccc1)c1ccccc1` gave AMA1 RON2 block 3.5%, NS1 inh 12.6µM*, Pf growth 48h inconclusive, Sm TGR inh 4.8%, Pf growth 96h 13.1µM*, Flu NS1 inh 14.8 and Flu PR8 replic 8.66.
Screening COc1ccc(NC(=S)Nc2cccc(S(=O)(=O)N3CCCCC3)c2)cc1 returned AMA1 RON2 block 31.6%, NS1 inh 12.6µM*, Pf growth 48h -7.2%, Sm TGR inh 35.5µM*, Pf growth 96h 9.6% and Flu NS1 inh 2.1.
For COc1ccc(CN2CCN(S(=O)(=O)c3ccc(NC(C)=O)cc3)CC2)cc1 the results were AMA1 RON2 block inconclusive, NS1 inh inconclusive, Pf growth 48h inconclusive, Sm TGR inh 2.8%, Pf growth 96h inconclusive and Flu NS1 inh 3.2.
Cc1cc(Nc2ccc(F)cc2F)n2nc(C)nc2n1 was read as AMA1 RON2 block -3.8%, NS1 inh 12.6µM*, Pf growth 48h -6.0%, Sm TGR inh 9.4%, Pf growth 96h 17.8% and Flu NS1 inh -27.3.
`CC(C)CC(C(=O)Nc1oc(-c2ccco2)c(-c2ccco2)c1C#N)N1C(=O)c2ccccc2C1=O` (stereo not given) gave AMA1 RON2 block 16.0%, NS1 inh 10µM*, Pf growth 48h inconclusive, Sm TGR inh 56.2µM*, Pf growth 96h inconclusive, Flu NS1 inh -11.2 and Flu PR8 replic 8.
For CCOc1ccc(-c2nc(CNC(=O)NC3CCCCC3)c(C)o2)cc1 the results were Sm TGR inh -3.2%.
Cc1ccc(CC(=O)Nc2ccc(S(=O)(=O)N3CCOCC3)cc2)cc1 was read as AMA1 RON2 block 0.0%, NS1 inh inconclusive, Pf growth 48h -2.0%, Sm TGR inh 2.0%, Pf growth 96h 35.0% and Flu NS1 inh -26.8.
`O=[N+]([O-])c1ccc(N2CCN(S(=O)(=O)c3ccccc3[N+](=O)[O-])CC2)cc1NCc1cccnc1` gave AMA1 RON2 block -9.1%, NS1 inh 14.1µM*, Pf growth 48h 8.28µM*, Sm TGR inh 0.7%, Pf growth 96h 10.4µM* and Flu NS1 inh 30.9.
O=C(COc1ccc(Cl)cc1)N1CCN(c2ccc([N+](=O)[O-])c(N3CCCCC3)c2)CC1 was read as AMA1 RON2 block -26.8%, NS1 inh 11.2µM*, Pf growth 48h inconclusive, Sm TGR inh -4.3%, Pf growth 96h 10.4µM* and Flu NS1 inh inconclusive.
NS(=O)(=O)c1ccc(CCNC(=O)/C=C/c2cccc([N+](=O)[O-])c2)cc1 was read as AMA1 RON2 block 0.9%, NS1 inh 0.9%, Pf growth 48h -5.2% and Pf growth 96h 21.5%.
Screening O=C(/C=C/c1ccccc1)c1ccccc1 returned AMA1 RON2 block 11.6%, NS1 inh -34.6%, Pf growth 48h 13.6%, Sm TGR inh inconclusive and Pf growth 96h inconclusive.
For O=C(C1=C(O)C(=O)N(CCc2ccccc2)C1c1ccncc1)c1cc2ccccc2o1 (stereo not given) the results were AMA1 RON2 block 0.6%, NS1 inh -1.7%, Pf growth 48h 10.8% and Pf growth 96h 0.1%.
`COc1ccc(CN(CCC(c2ccc3c(c2)OCO3)c2ccccc2OC)C(C)=O)cc1` (stereo not given) gave Sm TGR inh -6.1%.
`OC(CNCC(c1ccco1)N1CCCCC1)c1ccccc1` (stereo not given) gave AMA1 RON2 block -11.9%, NS1 inh 2.24µM*, Pf growth 48h 1.31µM*, Sm TGR inh -3.9%, Pf growth 96h inconclusive and Flu NS1 inh 6.6.
Screening Cn1c2ccccc2c2cnn(CC(=O)N3CCN(c4ncccn4)CC3)c(=O)c21 returned NS1 inh 2.6%.
`CCOc1ccc(C2NC(=O)Cc3cc(OC)c(OC)cc32)cc1` (stereo not given) gave AMA1 RON2 block 3.6%, NS1 inh 2.0%, Pf growth 48h -28.0%, Sm TGR inh 9.3% and Pf growth 96h inconclusive.
